This excerpt belongs to a sample that is enriched for hits.
ALR inh = human ALR oxidase inhibition via reduced H2O2 | P55789 | purified ALR, DTT oxidation, H2O2 HRP-luminol luminescence | inhibition, % (no concentration beside the values) | 290,000 compounds, 3.8% hits;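 active means mean replicate inhibition above about 79%, with every replicate also reaching it, limit read from the data; inconclusive means only one of the two criteria met; inactive means mean below limit and not every replicate reaching it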
NPR2 activator = GC-B (human) receptor activation; P20594; HEK293-GC-B cells, CNP EC30, cGMP TR-FRET; 0% at EC30 CNP, 100% saturating CNP; activation, % at 10 µM; 370,000 compounds, 0.11% hits; AID 1920062;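 active means activation at 10 µM reaching about 35% in either raw or pattern-adjusted values, limit read from the data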
HDAC3 inh = inhibitors of human histone deacetylase 3. recombinant HDAC3, fluorogenic peptide/trypsin coupled, fluorescence. inhibition, % at 8.3 µM. O15379. 320,000 compounds, 0.15% hits; in the data active means inhibition above about 26%, passing the limit was not always enough; inconclusive means no clear call, values can overlap the other calls
GC-A act = GC-A (human) enzyme activation; activation, % at 10 µM; 370,000 compounds, 0.14% hits; HEK293 GC-A cells, cGMP TR-FRET, EC30 ANP; 0% at EC30 ANP, 100% saturating ANP; P16066; in the data active means activation above about 40%
Numbers without * were called inactive; ? = inconclusive; nt = no result given.

SMILES	ALR inh	NPR2 activator	HDAC3 inh	GC-A act
CC(C)CCNC(=O)CCc1nnc(COc2ccccc2)o1	nt	-3	nt	-2
Nc1c(Cl)ncnc1NCc1cccnc1	-33	1	-10	5
O=C(Nc1ccc(O)cc1)C1CC=CCC1 (centres undefined)	99*	1	-10	0
CC(=O)Nc1cccc(-c2cn3ccc(C)cc3n2)c1	?	-6	-39	0
Oc1ccc(NCc2ccccc2OCc2ccccc2)cc1	9	-2	-3	3
CCC1(c2ccccc2)NC(=O)N(CC(=O)Nc2ccc(N3CCCC3)cc2C)C1=O (centres undefined)	?	-2	2	1
Cc1cccn2cc(-c3c[nH]c4ccccc34)nc12	98*	-10	-61	-1
O=C(N[C@H](C(=O)N1CCC[C@H]1C(=O)NCCc1ccccc1Cl)c1ccccc1)C1CCCC1	nt	-4	nt	-7
COc1ccc(NC(=O)CSc2nc3ccsc3c(=O)n2Cc2ccccn2)c(OC)c1	96*	3	-3	0
Cc1c(C(=O)N2CCC(N3CCSCC3)CC2)oc2c(F)cccc12	1	3	-2	-2
Cn1c(=O)c2[nH]c(N=NNc3ccccc3F)nc2n(C)c1=O	98*	-6	-1	-2
C=CCOc1ccc(/C=C\c2nc(O)c([N+](=O)[O-])c(=O)[nH]2)cc1OC	67	nt	11	nt
Cc1c([N+](=O)[O-])nnn1-c1cc(Cl)cc(Cl)c1	-13	nt	-1	nt
Cc1cc(C)cc(N(CCC#N)C(=O)CSc2nc3nc(C)cc(C)n3n2)c1	-1	-3	-6	3
COc1cc(NC(=O)CSCc2ccccc2)c(C(=O)O)cc1OC	76*	2	-6	1
Cc1ccc(O)c(CNc2nc3ccccc3n2C(C)C)c1	98*	-9	1	-12
Cc1ccc(S(=O)(=O)N2CCOCC2)cc1C(=O)NNC(=O)c1ccoc1C	0	12	-3	4
C/C(=N\NC(=S)Nc1c(C)cccc1C)c1ccc(O)cc1	87*	-1	2	-3
Cc1ccc(S(=O)(=O)NCCCCCC(=O)Nc2c(C)n(C)n(-c3ccccc3)c2=O)cc1	-10	0	-3	0
CCOC(=O)C1C(=O)NC(c2ccccc2)=NC1c1ccc(O)c(OC)c1 (centres undefined)	10	-3	0	5
Nc1nnc(COc2ccc(Br)cc2Br)s1	-2	0	-2	58*
COc1ccc(-c2nc(CS(=O)(=O)CC(=O)NCc3cccc(OC)c3OC)c(C)o2)cc1	0	-5	nt	-7
O=C(C(=O)N1CCN(S(=O)(=O)c2ccccc2)CC1)c1cccc(C(F)(F)F)c1	nt	1	nt	1
N#CC1(C#N)CC(C=O)=C(N)C1(C#N)CC(=O)C12CC3CC(CC(C3)C1)C2 (centres undefined)	96*	0	4	7
Cc1ccc(S(=O)(=O)N2CCCC(C(=O)Nc3ccc(C(=O)O)cc3)C2)cc1Cl (centres undefined)	3	1	1	7
SMILES	ALR inh	NPR2 activator	HDAC3 inh	GC-A act
Cc1ccc(CN2C(=O)CC(Nc3ccc(N4CCOCC4)cc3)C2=O)cc1 (centres undefined)	99*	-5	-5	-5
COc1cc(C=NNC(=O)c2ccccc2-n2cccc2)ccc1O	99*	-2	2	-6
CCC(Oc1ccccc1)C(=O)Nc1ncc([N+](=O)[O-])s1 (centres undefined)	97*	-4	7	2
CC(C)C[C@H]1COc2cc(N3CCSCC3)ccc2S(=O)(=O)N1C	nt	7	nt	6
Cc1ccc(Nc2c(F)c(F)c(F)c(F)c2C(=O)O)cc1	87*	1	-2	3
COc1ccc(OC)c(C2C3=C(COC3=O)Nc3cc4c(cc32)OCO4)c1 (centres undefined)	99*	-16	-1	-23
Cn1cccc1CC(=O)NNC(=S)Nc1ccc(Cl)cc1	55	-5	2	18
CCOc1cc(/C=N\NC(=O)c2c(C)nc3ccccn23)ccc1O	89*	1	5	-6
COc1ccc(-n2c(-c3ccccc3)cc3c2CCCC3=O)cc1	1	-12	-4	-6
COc1ccc(NC(=O)C2CCCN2c2ccc(OC)c(OC)c2)cc1OC (centres undefined)	99*	7	-3	-1
CC(C)[C@H](NC(=O)CC1CCCC1)C(=O)N1CCC[C@H]1C(=O)NCc1ccccc1	nt	7	nt	2
CCCCCC(=O)N/N=C(\C)c1ccc(Cl)cc1	-1	3	-1	8
Cc1ccc(C(=O)NCc2ccc3c(c2)OCO3)o1	9	6	4	4
COc1ccc2nc(SCC(=O)Nc3ccc4c(c3)CCC4)[nH]c2c1	-21	-5	3	-3
Cc1nc2ccc(Br)cc2c(-c2ccccc2)c1C(=O)O	-10	17	11	44*
O=[N+]([O-])c1ccccc1/C=N/n1c(C2CCCCC2)n[nH]c1=S	97*	3	11	0
Cc1cc(C)nc(NS(=O)(=O)c2ccc(NC(=O)c3ccc(O)cc3O)cc2)n1	99*	-1	-24	-2
Oc1cc(O)cc(/C=C/c2ccc(O)c(O)c2)c1	99*	-4	-3	-5
COc1ccc(N2CCN(CCCNC(=O)C3CCCN(S(=O)(=O)c4cnc[nH]4)C3)CC2)cc1 (centres undefined)	87*	-2	1	0
O=C1CCCc2c1cc(-c1ccccc1)n2-c1ccc(O)cc1	nt	6	3	75*
COc1ccc(-c2cn[nH]c2N)c(OC)c1	99*	-1	9	-1
Cc1ccc(NC(=O)C2CCN(C(=O)c3ccco3)CC2)cc1C	-14	4	8	3
O=C(Nc1ccccc1O)c1ccc(NS(=O)(=O)c2cccc3cccnc23)cc1	44	-18	103*	-30
O=C1c2ccccc2C(c2nnnn2Cc2ccccc2)N1Cc1ccc2c(c1)OCO2 (centres undefined)	nt	-2	nt	0
COc1ccc(C)cc1NC(=O)CSc1nnc(-c2ccccn2)n1Cc1ccco1	1	-6	6	-7
SMILES	ALR inh	NPR2 activator	HDAC3 inh	GC-A act
O=C(Nc1sc2c(c1C(=O)O)CCCC2)c1cccs1	31	3	6	-2
N#C/C(=N\Nc1c(Cl)cccc1Cl)C(=O)NN	98*	-1	-5	-1
O=C(NC(=S)N(Cc1ccccc1)c1ccccn1)C1CC1	99*	4	5	0
Cc1c(-c2cc(C(=O)O)no2)cnn1C	29	3	8	1
O=c1c2sc3nc(N4CCOCC4)c4c(c3c2ncn1CCc1ccccc1)CCCC4	-2	23	-6	16
O=C(NNS(=O)(=O)c1ccc(Br)cc1)c1ccccc1-n1cccc1	8	0	-9	-5
Cn1c(SCC(=O)c2ccccc2)ncc(C(=O)Nc2ccccc2)c1=O	98*	-1	-3	7
CCOC(=O)Cc1nnc(NC(=O)CSc2nnc3c(n2)[nH]c2ccccc23)s1	-10	-1	65*	6
COc1ccc(/C=N/NC(=O)c2cc[n+]([O-])cc2)cc1OC	2	nt	10	nt
COC(=O)Nc1ccc(SCC(=O)c2cccc([N+](=O)[O-])c2)cc1	99*	-1	4	1
Cc1ccc(-c2csc(NC(=O)CSC3=NCCS3)n2)cc1	100*	-3	?	11
CCc1cc(-c2n[nH]c(=S)n2-c2cccc(C)c2)cs1	85*	-3	2	2
